From PubChem BioAssay AID504652 (National Center for Advancing Translational Sciences (NCATS), 2011)
In all, about 360,000 compounds went through this assay and about 11,000 (3.1%) were called active. Rule as the data show it: active = activity change below about -30%; inactive = the rest. The sample as a whole holds a higher share of actives than the screen did.

Molecular target: D(1A) dopamine receptor (Homo sapiens) (UniProt P21728)
Assay: Antagonist of Human D 1 Dopamine Receptor: qHTS
Settings: HEK293 TREx D1 cells, calcium flux, dopamine EC80; at 10 µM; hits give low values
In short: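 Antagonism measured as reduced calcium response to an EC80 dopamine addition following 180 s compound pre-read; cells were inducible HEK293 Trex D1 plated overnight at 30 C, read kinetically at 1 cycle/sec.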
% is scaled to controls: 0 for no effect and ±100 for the full control effect.

Chain of D(1A) dopamine receptor (Homo sapiens) (P21728 whole entry, looked up): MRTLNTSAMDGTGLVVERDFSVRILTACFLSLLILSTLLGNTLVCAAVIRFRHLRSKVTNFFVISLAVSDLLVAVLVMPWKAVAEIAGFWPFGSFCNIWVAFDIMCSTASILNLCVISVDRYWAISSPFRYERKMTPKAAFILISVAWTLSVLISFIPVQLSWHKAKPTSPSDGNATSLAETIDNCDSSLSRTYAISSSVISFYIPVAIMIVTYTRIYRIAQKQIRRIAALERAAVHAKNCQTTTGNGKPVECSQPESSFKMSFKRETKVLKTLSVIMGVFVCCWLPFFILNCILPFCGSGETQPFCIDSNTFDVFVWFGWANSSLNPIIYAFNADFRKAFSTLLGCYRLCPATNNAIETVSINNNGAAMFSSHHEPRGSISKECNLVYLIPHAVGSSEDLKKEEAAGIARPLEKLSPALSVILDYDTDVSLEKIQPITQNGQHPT

SMILES | activity change, negative = inhibition
O=C(Nc1ccccc1Br)c1cc(CN2CCCC2)on1 | -3.7% (inactive)
COc1cc(NC(=O)Nc2ccc(C)cc2)cc([N+](=O)[O-])c1 | -3.95% (inactive)
Cn1c(=O)n(Cc2c(F)cccc2Cl)c(=O)c2c1nc1n2CCN1c1ccc(F)cc1 | -4.11% (inactive)
O=C(Nc1cc(C(F)(F)F)ccc1Cl)c1ccc2c(c1)CCN2S(=O)(=O)c1ccccc1 | 3.06% (inactive)
Cc1ccc2nc(CNC(=O)c3ccccc3)[nH]c2c1 | 2.33% (inactive)
CCOC(=O)c1c(C)c(C(=O)NCCc2ccc(S(N)(=O)=O)cc2)c(C)n1CC | -3.79% (inactive)
COc1ccc(S(=O)(=O)c2c(Nc3cccc(Cl)c3)sc(C(=O)c3ccccc3)c2N)cc1 | -73.9% (active)
COc1ccc(S(=O)(=O)N2CCN(C)CC2)c(C)c1 | -0.84% (inactive)
C=C(Cl)COC(=O)C1C2C=CC(C2)C1C(=O)O (stereo not drawn) | 6.01% (inactive)
O=C1Nc2cc(Cl)c(Cl)cc2N(O)N1c1cc(Cl)cc(Cl)c1 | -76.7% (active)
COC(=O)c1ccc(NC(=S)Nc2cccc(C)n2)cc1 | -4.64% (inactive)
COc1ccc(C(=O)c2c(C)oc3cc([N+](=O)[O-])c(O)c([N+](=O)[O-])c23)cc1 | 12.5% (inactive)
CCCC(=O)Nc1cc2nn(-c3ccccc3)nc2cc1C | -6.53% (inactive)
Cc1cc(C)n(-c2c(F)c(F)c(COC(=O)c3ccccc3)c(F)c2F)n1 | -44% (active)
S=C(NCCc1ccccc1)NCc1ccccc1Cl | -29.8% (inactive)
CC(=O)N1c2ccc(S(=O)(=O)N3CCC(C(=O)N4CCN(c5ccccc5)CC4)CC3)cc2CC1C (stereo not drawn) | -7.84% (inactive)
Cc1ccc(C)c(N2CCN(C(=O)C3CCC(CNS(=O)(=O)c4cccs4)CC3)CC2)c1 (stereo not drawn) | 16.1% (inactive)
COc1ccccc1CCNS(=O)(=O)c1cc2c3c(c1)C(C)C(=O)N3CCC2 (stereo not drawn) | -6.83% (inactive)
CC(=O)c1sc(N/N=C\c2ccc(C)cc2)nc1C | -54.7% (active)
CCCCNC(=O)c1onc(CSc2cccc(OC)c2)c1C(=O)O | -73.2% (active)

SMILES | activity change, negative = inhibition
CN1CCOc2cc(S(=O)(=O)N3CCN(S(=O)(=O)c4c(F)cccc4F)CC3)cnc21 | 1.83% (inactive)
Cc1ccc(CN2COc3cc(C)c4c(oc(=O)c5ccccc54)c3C2)cc1 | 3.2% (inactive)
Cc1ccccc1CNC(=O)c1ccc(NC(=O)N2CCCCc3ccccc32)cc1 | 12.4% (inactive)
COc1ccc(C(=O)C2CCCN(C(=O)c3cnsn3)C2)c(C)c1 (stereo not drawn) | 22.1% (inactive)
Cc1ccc(NC(=O)c2cc(S(=O)(=O)NCCC3=CCCCC3)ccc2F)cc1C | -29.8% (inactive)
S=c1[nH]nc(NCCc2ccccc2)s1 | 0.618% (inactive)
Cc1ccccc1OCC(=O)Nc1c(C(=O)Nc2ccccc2F)oc2ccccc12 | -7.86% (inactive)
CCC(=O)N1CCc2cc(Br)cc(S(=O)(=O)Nc3ccc(C)cc3C)c21 | 2.58% (inactive)
Cc1ccc(NC2=C(c3ccc(C(F)(F)F)cc3)C(=O)c3ccccc32)cc1F | -32.9% (active)
Cc1ccc(-c2cc(C(=O)NCc3cn(C)nc3C)c3cc(Br)ccc3n2)cc1 | -1.17% (inactive)
COC(=O)c1ccccc1NC(=O)c1ccc(C#N)cc1 | 6.29% (inactive)
COc1ccccc1CN1CCC(CNC(=O)c2cnn(-c3cccc(Cl)c3)c2C2CCN(C(=O)OC(C)(C)C)CC2)CC1 | 3.93% (inactive)
CCC(=O)N1CCc2cc(S(=O)(=O)NC(Cc3ccccc3)C(=O)NCc3ccc(C)cc3)ccc21 (stereo not drawn) | 20.6% (inactive)
Cc1c(CN2CCC(CO)(CCOc3ccccc3)CC2)[nH]c2ccc(Cl)cc12 | -2.77% (inactive)
CCOc1ccc2oc(=O)cc(CN3CCN(C(=O)c4ccc(F)cc4)CC3)c2c1 | -25% (inactive)
CC1=C(C(=O)OCc2ccc(C)cc2)C(c2c(Cl)cccc2Cl)CC(=O)N1 (stereo not drawn) | 4.89% (inactive)
CN(Cc1ccccc1)CC(O)COc1ccc(CNCc2cc3ccccc3s2)cc1 (stereo not drawn) | -41.2% (active)
O=C(Nc1ccc(S(=O)(=O)N2CCC(c3nc4ccccc4s3)CC2)cc1)c1ccccc1F | 11% (inactive)
CC(=O)c1ccc(NC(c2ccc(F)cc2)c2nnc(-c3ccccc3)o2)cc1 (stereo not drawn) | -24.1% (inactive)
CNc1ccc(-c2nc(-c3ccccc3C)no2)cc1[N+](=O)[O-] | -6.85% (inactive)

SMILES | activity change, negative = inhibition
COc1c(O)ccc2c1CN1CCc3cc4c(cc3C1C2)OCO4 (stereo not drawn) | -67.5% (active)
CCOc1ccc(N(Cc2ccccc2)C(=O)c2nc(S(C)(=O)=O)ncc2Cl)cc1 | -4.67% (inactive)
COCCNC(=O)c1ccc2c(c1)N(Cc1cccc(Cl)c1)C(=O)c1ccccc1S2(=O)=O | 5.66% (inactive)
COc1cc(OC)c(C2C=C(C(=O)O)Nc3ncnn32)cc1OC (stereo not drawn) | 4.4% (inactive)
COc1ccccc1CNS(=O)(=O)c1cc(Br)cc2c1N(C(C)=O)C(C)C2 (stereo not drawn) | 7.16% (inactive)
Cn1c(=O)c2c(nc(Oc3ccc(C#N)cc3)n2Cc2ccc(Cl)cc2Cl)n(C)c1=O | 17.3% (inactive)
Cc1cc(NS(=O)(=O)c2ccccc2)no1 | -52.3% (active)
CN(C)c1ccc(/C=C/C(=O)c2ccc(O)cc2)cc1[N+](=O)[O-] | -31.2% (active)
CC(C)CCNC(=O)CCNS(=O)(=O)c1ccc(Cl)cc1 | -17.7% (inactive)
COc1cccc(NC(=O)CN(C)C(=O)/C=C/c2cc(OC)ccc2OC)c1 | 24.2% (inactive)
Cc1ccc(NC(=O)N2CCC(c3nc4c(nnn4Cc4c(F)cccc4Cl)c(=O)[nH]3)CC2)cc1 | -40.8% (active)
COc1cccc(NC(=S)C(C#N)=C2N(C)c3ccccc3N2C)c1 | 0.557% (inactive)
COc1ccccc1NC(=O)c1oc2ccccc2c1NC(=O)C(C)C | -5.69% (inactive)
CC(=O)Cc1nsc(NC(=O)c2ccc(Cl)cc2Cl)n1 | -11.9% (inactive)
CCOC(=O)c1cccc(NS(=O)(=O)c2cn(C)c(C)n2)c1 | 0.648% (inactive)
COc1ccccc1N1CCN(c2ccc(=O)n(CC(=O)NCc3ccc(OC(C)C)cc3)n2)CC1 | 23.5% (inactive)
OCCC1CN(Cc2cccc(O)c2)CCN1CCc1ccccc1 (stereo not drawn) | -42.3% (active)
COc1ccc(C(=O)Nc2nonc2-c2ccc(OC)c(OC)c2)cc1Cl | 0.206% (inactive)
